# High-throughput results as filed in PubChem.
# LmPK inhibitor: qHTS Assay for Inhibitors of Leishmania Mexicana Pyruvate Kinase (LmPK). Q27686. Potency, µM (top dose mostly 57.5 µM), without a hit: at the top dose activity change, negative = inhibition, most hits filed as inhibitors. AID 1721, 2009. hit rate 0.37% among 290,000. purified LmPK, Kinase-Glo ATP luminescence, 1 h; note: potency is the fitted concentration of half-maximal effect
# Target sequence (Q27686 whole entry, looked up): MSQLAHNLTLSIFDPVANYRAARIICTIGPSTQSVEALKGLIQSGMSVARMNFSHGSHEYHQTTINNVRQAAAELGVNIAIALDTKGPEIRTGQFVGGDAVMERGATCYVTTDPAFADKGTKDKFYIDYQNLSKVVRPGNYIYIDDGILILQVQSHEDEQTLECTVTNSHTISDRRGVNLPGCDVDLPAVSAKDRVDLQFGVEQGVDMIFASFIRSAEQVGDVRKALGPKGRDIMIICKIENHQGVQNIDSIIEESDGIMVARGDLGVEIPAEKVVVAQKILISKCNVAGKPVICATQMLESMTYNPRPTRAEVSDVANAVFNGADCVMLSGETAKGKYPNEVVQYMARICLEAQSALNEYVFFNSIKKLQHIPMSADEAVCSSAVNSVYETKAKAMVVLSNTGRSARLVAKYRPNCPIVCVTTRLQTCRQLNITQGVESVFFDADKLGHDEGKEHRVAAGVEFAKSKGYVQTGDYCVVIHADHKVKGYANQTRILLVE
#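 0.1 nM LmPK, 0.5 mM PEP, 0.1 mM ADP; 50 mM imidazole pH 7.2, 7 mM MgCl2, 50 mM KCl; 1 h RT. Kinase-Glo luminescence readout, normalized to no-enzyme (full inhibition) and uninhibited wells.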
# HCMV inh: qHTS Assay for inhibitors of the human cytomegalovirus (HCMV). HFF cells, HCMV-luciferase reporter, 72 h; hits give low values. activity change, negative = inhibition, % at 57.5 µM. hit rate 4.5% among 410,000. AID 1259415, 2018; in the data active = activity change below about -60%; inconclusive = no clear call, values can overlap the other calls; inactive = above about -39%
#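 Two compound doses tested in HFFs infected with HCMV-luciferase, MOI 1 PFU/cell, 72 h at 37C. Lysate luminescence read with OneGlo; data normalized against buffer-only and 10uM Salinomycin inhibitor controls.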
# Vaccinia mCherry: qHTS for Stage-Specific Inhibitors of Vaccinia Orthopoxvirus: mCherry Reporter Primary qHTS. Vaccinia virus mCherry reporter infection, fluorescence. Potency, µM (doses to about 36.5 µM), for inactives: top-dose activity change, negative = inhibition, usual class: inhibitors. hit rate 0.63% among 310,000; calls by dose curve; tested in A549 cells; note: potency is the fitted concentration of half-maximal effect; nearly all actives have a fitted effect of over 35% in size
# VACV Venus inh: qHTS for Stage-Specific Inhibitors of Vaccinia Orthopoxvirus: Venus Reporter Primary qHTS; Vaccinia virus Venus reporter expression, fluorescence; Potency, µM (highest dose often 36.5 µM), for the others: at the highest dose activity change, negative = inhibition, usual class: inhibitors; hit rate 0.46% among 330,000; AID 720580, 2013; calls by dose curve; tested in A549 cells; note: potency is the fitted concentration of half-maximal effect; nearly all actives have a fitted effect of over 30% in size
# Tb PYK inh: qHTS of Trypanosoma Brucei Inhibitors; TbPYK enzyme, Kinase-Glo Plus ATP luminescence, 45 min; hit rate 0.12% among 410,000; pyruvate kinase (Trypanosoma brucei), Q57TT1; Potency, µM (highest dose often 76.8 µM), for inactives: at the highest dose activity, negative = inhibition, hits mostly inhibitors; AID 624173, 2012; note: potency is the fitted concentration of half-maximal effect; nearly all actives have a fitted effect of over 50% in size
#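 Readout: single end-point luminescence (Kinase-Glo Plus, 10 min). Reaction conditions were TbPYK/substrate plus 130 uM ADP, 45 min at RT, pH 7.2 TEA buffer. No-enzyme wells served as controls, and data were normalized before concentration-response fitting.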
# Numbers without * were called inactive; i = inactive; ? = inconclusive; . = no result shown; [ ] = another dose, or the depositor's remark. The list is not random: actives were taken first. Their share in the collection is about 5%. Unless noted, calls come from the whole dose curve; as a rule, active = well fitted curve in the direction sought with a large enough effect; inconclusive = small, poorly fitted or top-dose-only effect, or another doubt; inactive = no such curve, though single readings can be large; an effect the other way counts as inactive or inconclusive. % is set by controls: 0 for no effect and ±100 for the full control effect.
SMILES,LmPK inhibitor,HCMV inh,Vaccinia mCherry,VACV Venus inh,Tb PYK inh
Cc1cnc(NC(=O)CC(C)c2ccccc2)s1 (stereo unspecified),-7.4%,-67.6*,-13.4%,-20.7%,3.8%
COc1cccc(-c2ncn(CCc3ccccc3OC)c2CC(C)C)c1,.,-88.0*,.,.,.
CCN(CC)CCCNC(=S)N(Cc1cccs1)Cc1cc2cc3c(cc2[nH]c1=O)OCCO3,-2.5%,-104.4*,-1.8%,-13.4%,3.4%
COc1cccc(NC(=O)N2CCc3nc(NCc4cccc(Oc5ccccc5)c4)ncc3C2)c1,.,?,-6.5%,?,3.2%
CCOC(=O)c1cc(S(=O)(=O)N2CCN(c3cccc(OC)c3)CC2)[nH]n1,.,-9.7,-15.1%,-7.2%,-5.9%
c1ccc(C[C@H]2CN=C(Nc3ccccc3)N2CCCC2CCCCC2)cc1,.,-61.0*,-8.8%,-8.0%,3.9%
O=c1c2cc(F)ccc2sn1-c1ccc(F)cc1,.,.,-22.7%,-28.2%,8.91µM*
COc1ccc(CN2CCOc3ccc(CN4CCC(Oc5cccnc5)CC4)cc3C2)cc1C,.,.,-26.2%,-9.8%,.
Clc1ccc(N2CCCCCC2)nn1,-1.7%,-4.5,.,.,4.8%
CCCOc1cccc(C(=O)Nc2cccnc2)c1,1.6%,2.0,14.1µM*,-12.5%,-4.7%
CCCC(=O)NC(NC(=S)Nc1ccc(N=Nc2ccccc2)cc1)C(Cl)(Cl)Cl (stereo unspecified),1.1%,-70.1*,-15.8%,?,-5.2%
Cc1cc(C)nc(Nc2nc(C(N)Cc3ccc(C(F)(F)F)cc3)cs2)n1 (stereo unspecified),.,-16.0,?,-30.0%,-8.5%
COc1ccc2[nH]c(=O)c(CN(C(=O)c3cccc(Cl)c3)c3ccccc3OC)cc2c1,.,11.3,-26.0%,-22.8%,-11.0%
O=C(O)c1cccc(NS(=O)(=O)c2ccc(-c3ccc(S(=O)(=O)Nc4cccc(C(=O)O)c4)cc3)cc2)c1,-6.1%,-72.2*,i,-10.8%,5.4%
O=C(CCCCCN1C(=O)c2ccccc2C1=O)NCc1ccccn1,1.4%,-37.8,.,?,2.6%
CCOc1cccc2sc(N(CCCN(C)C)C(=O)c3ccc(C(=O)c4ccccc4)cc3)nc12,-0.5%,-77.3*,-19.3%,-27.7%,1.4%
COc1cc(-n2c(-c3ccccc3)n[nH]c2=S)c(OC)cc1Cl,-9.3%,-4.5,.,.,3.55µM*
CC1CCN(CCCC(=O)c2ccc(F)cc2)CC1,.,.,.,.,-5.9%
O=[N+]([O-])c1ccc(CN2CCN(c3ccc(F)cc3)CC2)o1,-0.4%,-27.0,.,.,-8.4%
Cc1csc(SCC(=O)N2CCCC2)n1,-1.4%,-71.1*,.,-12.9%,2.6%
CCOC(=O)c1cccc(NC(=O)c2ccc3c(c2)nnn3CC)c1,.,-7.7,6.7%,5.3%,0.8%
Cc1ccc(/C=C/c2nc3ccccc3c(=O)[nH]2)cc1,?,46.8,.,.,-15.5%
COc1ccc2oc(C(=O)NC3(C)CCS(=O)(=O)C3)c(C)c2c1 (stereo unspecified),.,-100.9*,-15.6%,-4.8%,-3.8%
Cn1cc(CN2CCC(C(=O)N3CCCCC3)CC2)c(-c2ccccc2F)n1,-1.8%,3.6,-6.1%,-9.4%,0.2%
CC(C)(C)OC(=O)C[C@H]1C/C=C\C[C@@H](CC(=O)N(CCO)Cc2ccccc2)C(=O)N[C@H](C(C)(C)C)COC1=O,.,4.6,-24.4%,-15.4%,-11.7%
SMILES,LmPK inhibitor,HCMV inh,Vaccinia mCherry,VACV Venus inh,Tb PYK inh
Cc1cccc(C(=O)O)c1NC(=O)c1ccc(F)cc1,1.4%,12.5,-1.9%,-1.5%,-5.7%
OCc1cnc(SCc2cccc(F)c2)n1Cc1ccc(F)cc1,.,-71.0*,-13.7%,-7.2%,-11.9%
O=c1c(Cl)c(Cl)cnn1Cc1ccc(F)cc1,2.7%,-99.0*,.,.,3.0%
Cc1cccc(Nc2nc(N)c([N+](=O)[O-])c(N3CC(C)OC(C)C3)n2)c1 (stereo unspecified),8.7%,10.2,.,.,-2.7%
COc1cc(OC)c2c(-c3cccc(-c4ccc(N(C)C)cc4)c3)cc(=O)oc2c1,.,-72.6*,?,?,-1.5%
COc1cc(NC(=O)c2cnc(NCc3ccccc3)nc2C)cc(OC)c1OC,-1.0%,-33.3,?,-20.1%,6.8%
COc1ccc(NC(=O)CCCC(=O)NCCc2ccc(OC)c(OC)c2)cc1,-4.4%,7.1,.,.,-3.6%
O=C(c1n[nH]c(=O)c2ccccc12)N1CCN(c2ccc(F)cc2)CC1,1.3%,-102.1*,-14.5%,-13.5%,1.9%
CC1(C(=O)OCc2cc(=O)n3cc(Br)ccc3n2)CC1(Cl)Cl (stereo unspecified),-5.0%,22.2,-3.4%,-4.7%,-4.7%
Oc1ccc(-[n+]2c(-c3ccccc3)cc(-c3ccccc3)cc2-c2ccccc2)cc1,.,-96.7*,-9.2%,?,0.1%
C/C(=N\NC(=O)CNC(=O)C1COc2ccccc2O1)c1ccc(Cl)cc1 (stereo unspecified),3.2%,-14.1,-26.8%,-12.6%,0.9%
CCOC(=O)N1CCN(c2ncnc3c2[nH]c2ccc(F)cc23)CC1,3.0%,-81.0*,?,?,-4.0%
Cc1ccc(N(CC(=O)N2CC(=O)Nc3ccccc32)S(=O)(=O)c2ccc3c(c2)OCCO3)cc1,4.0%,-62.5*,.,.,1.1%
Cc1ccc(NC(=O)OCCN2CCN(S(=O)(=O)c3ccc(C)cc3)CCC2=O)cc1,4.8%,-22.4,-5.7%,-20.4%,2.2%
CN(CC(=O)OCC(=O)NC1CCCC1)S(=O)(=O)c1ccc(Cl)cc1,.,-1.5,.,.,-4.2%
O=C(Cc1ccccc1)N(Cc1cccnc1)c1nc2ccc(Cl)cc2s1,.,9.6,-4.4%,-11.9%,-8.1%
